Rows were chosen to be rich in hits. Some 6.2% of all compounds tested hit in one or more screens of this group.
Gal4-VP16 FLuc: counter-screen for ROR gamma inhibitors: Gal4-VP16 reporter; Drosophila S2 Gal4-VP16 UAS-luciferase, luminescence, 20 h; Potency, µM (doses to about 53.6 µM), for inactives: at the top dose activity, negative = inhibition, hits mostly inhibitors; 310,000 tested, 3.5% active; AID 2546;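 also: Gal4-VP16 expression switched on by copper sulfate through the metallothionein promoter; nearly all actives have a fitted effect of over 50% in size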
KinaseGlo FLuc: counter-screen: inhibitors of Kinase-Glo firefly luciferase; Q27757; Kinase-Glo luciferase, ATP luminescence, 8 min; Potency, µM (highest dose often 38.3 µM), without a hit: at the top dose activity change, negative = inhibition, most hits filed as inhibitors; 200,000 tested, 0.28% active; AID 1379; also: nearly all actives have a fitted effect of over 60% in size
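Compounds were added to a substrate mix at pH 7.2 (50 mM imidazole, 10 uM ATP, within the enzyme's linear range), followed by Kinase-Glo detection reagent; luminescence was measured after 8 minutes at ambient temperature.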
RORg inh: ROR gamma (mouse) transcription inhibition. P51450. Drosophila S2 Gal4-RORgamma UAS-luciferase reporter, 20 h. Potency, µM (titrated, usually from 53.6 µM), for inactives: at the highest dose activity change, negative = inhibition, most hits filed as inhibitors. 310,000 tested, 5.4% active. AID 2551; also: nearly all actives have a fitted effect of over 60% in size
Target sequence (P51450 whole entry, looked up, the tested form may be a part): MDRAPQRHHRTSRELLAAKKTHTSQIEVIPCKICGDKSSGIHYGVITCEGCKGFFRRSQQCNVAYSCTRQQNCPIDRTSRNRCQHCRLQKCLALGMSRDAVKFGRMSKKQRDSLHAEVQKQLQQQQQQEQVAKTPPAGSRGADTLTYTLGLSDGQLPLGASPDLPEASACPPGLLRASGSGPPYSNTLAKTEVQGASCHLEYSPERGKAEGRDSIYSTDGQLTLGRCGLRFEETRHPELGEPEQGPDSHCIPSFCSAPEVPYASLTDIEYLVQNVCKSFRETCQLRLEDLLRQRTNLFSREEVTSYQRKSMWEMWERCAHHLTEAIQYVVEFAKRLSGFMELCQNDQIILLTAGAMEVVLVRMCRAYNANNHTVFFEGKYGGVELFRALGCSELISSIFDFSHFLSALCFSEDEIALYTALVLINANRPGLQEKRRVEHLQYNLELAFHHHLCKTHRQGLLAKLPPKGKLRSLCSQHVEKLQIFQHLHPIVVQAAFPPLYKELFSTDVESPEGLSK
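Using a luciferase readout, inhibitors were identified by reduced reporter activity in Drosophila cells coexpressing a copper-inducible Gal4–ROR gamma fusion and UAS-driven Photinus luciferase, incubated 20 hr after 700 uM copper sulfate.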
Active calls of the source: *; ? = inconclusive; . = not tested or not shown; [ ] = remark or other dose. Calls follow the shape of the dose curve; as a rule, active = well fitted curve in the direction sought with a large enough effect; inconclusive = small, poorly fitted or top-dose-only effect, or another doubt; inactive = no such curve, though single readings can be large; an effect the other way counts as inactive or inconclusive. % is scaled to controls: 0 for no effect and ±100 for the full control effect; potency is read from the fitted curve at half-maximal effect.

SMILES	Gal4-VP16 FLuc	KinaseGlo FLuc	RORg inh
COc1ccc2nc(NC(=O)c3ccccc3O)sc2c1	?	.	7.1µM*
Cc1cc(/C=C\c2nc(O)c([N+](=O)[O-])c(=O)[nH]2)c(C)n1-c1ccccc1	-9%	1%	?
O=C(N/N=C/c1ccncc1)c1cc(C2CC2)nc2ccccc12	-9%	.	3%
COC(=O)c1ccccc1NC(=O)CSc1nncn1-c1ccccn1	7%	.	8%
CC(CC(=O)N1CCN(S(=O)(=O)c2ccc(Cl)cc2)CC1)n1cncn1 (stereo unspecified)	-7%	.	-34%
CCOc1cc(NC(=S)NCC2CCCO2)c(OCC)cc1NC(=O)c1ccccc1 (stereo unspecified)	11µM*	4%	6.3µM*
C=CCC1(NCc2ccco2)CCN(CC)CC1	-17%[10 µM]	-2%	-2%
Cc1cc(C(=O)N/N=C/c2cc(Br)ccc2OC(=O)c2ccccc2Cl)n[nH]1	?	2%	14µM*
CC1CC(=O)NN=C1c1cccs1 (stereo unspecified)	-22%	.	?
COc1cc2c(cc1NC(=O)COC(=O)[C@@H](NC(=O)c1ccccc1F)C(C)C)oc1ccccc12	11µM*	1%	10µM*
O=C(N/N=C/c1ccc(N2CCOCC2)o1)c1cccc([N+](=O)[O-])c1	-21%	-1%	-26%
CC(C)Cn1nnnc1S(=O)(=O)CC#N	1%	-3%	4%
O=C(c1ccccc1)c1nc2c(n1O)CCCCC2	-3%	-5%	0%
O=C(OCCCCN1C(=O)c2ccccc2C1=O)c1n[nH]c2ccccc12	32µM*	0%	-110%
Cc1cc(N/N=C/c2cccc(Br)c2)nc2ccccc12	?	-3%	11µM*
COc1cc(/C=N/N=C(\N)c2nonc2N)cc(OC)c1O	7%	.	-19%
Cc1cc(CN2CCN(CCC#N)CC2)c(O)c(C2(C)CCCCC2)c1	2%	-1%	4%
Cc1ccc(C(=O)Nc2nnc(-c3ccco3)o2)cc1	?	-5%	?
O=C(NC(=S)Nc1ccccc1N1CCOCC1)c1ccc(-c2cccc(Cl)c2)o1	5.6µM*	0%	2.5µM*
C=CCOC(=O)N[C@H](/C(C(=O)OC)=C(\C)NCc1ccccc1)c1cccc(C(F)(F)F)c1	6%	1%	3%
O=c1[nH]c(CCl)nc2cc(-c3ccc(F)cc3)sc12	?	.	13µM*
CNC(=S)N(CCc1c(C)[nH]c2ccc(C)cc12)Cc1cccnc1	-4%	.	-3%
COc1cc(OC)c(OC)cc1/C=N/NC(=O)c1ccc(=O)n(C)c1	2%	-2%	-8%
CCNC(=O)Nc1nc2ccccc2s1	-1%	-2%	8%
CNC(=S)Nc1cccc([N+](=O)[O-])c1	6%	0%	3%
SMILES	Gal4-VP16 FLuc	KinaseGlo FLuc	RORg inh
COc1cccc(CNC(=O)N2CCN(c3ccccc3)CC2)c1	0%	.	-22%
Cc1ccccc1C(=O)N1CCN(c2ccc(NC(=O)c3ccco3)cc2Cl)CC1	6.3µM*	1%	?
CCC1C(=NO)C(CC)C(c2ccccc2)NC1c1ccccc1 (stereo unspecified)	?	2%	?
COCCn1c(C)cc(C(=O)COC(=O)c2cccc(O)c2)c1C	0.63µM*	.	0.35µM*
Cc1ccc(S(=O)(=O)Nc2cc(=O)[nH]c(SCc3ccc(Cl)cc3)n2)cc1	0%	-2%	-15%[10 µM]
S=c1[nH]nc(-c2ccccc2)o1	-3%	5%	26%
Cc1ccnc(NC(=O)COc2ccccc2[N+](=O)[O-])c1	?	-29%	11µM*
Cc1ccc(NC(=S)N(CCCN2CCOCC2)Cc2cccs2)c(C)c1	?	2%	?
CCN(CC)c1ccc2cc(C(C)=O)c(=O)oc2c1	-4%	-3%	25%
O=C(c1ccco1)N1N=C(c2ccncc2)CC1(O)C(F)(F)F (stereo unspecified)	2%	-1%	10%
CC1CCC/C(=N/NC(=O)c2ccccc2-n2cccc2)C1 (stereo unspecified)	-13%	-4%	-10%
CCN(c1cccc(C)c1)S(=O)(=O)c1nnc(NC(=O)c2ccco2)s1	?	.	-38%
CCn1c2c(c(=N)c3c1CCC3)CCCC2	-6%	.	15%
CC(=O)c1ccc(S(=O)(=O)N2CCCCC2C(=O)O)cc1 (stereo unspecified)	0%	-2%	21%
COC(=O)c1c(C)oc2ccc(N(C(=O)Oc3ccccc3)S(=O)(=O)c3ccc(Cl)c([N+](=O)[O-])c3)cc12	-3%	-6%	5%
O=[N+]([O-])c1ccc(O)c(C2=NNC(c3ccccc3F)C2)c1 (stereo unspecified)	?	.	6.3µM*
O=C(c1cc(Br)ccc1Cl)N1CCN(c2ccccn2)CC1	-10%	.	-12%
COc1ccc(-c2nnc3n2N=C(c2ccccc2OC)CS3)cc1	0%	.	?
COc1ccc(C(=O)OC2CC3CC[C@H](C2)N3C(C)=O)cc1OC (stereo partly specified)	3%	0%	0%
O=C(NCCc1ccccc1)C(=O)Nc1nccs1	2%	-2%	-5%
Cc1cc(SCC(=O)N/N=C/c2ccc(O)c(O)c2O)c(C)cc1Br	?	-2%	2.8µM*
Cc1ccc(Cn2cccc2/C=C2/C(=N)N3C=CSC3=NC2=O)cc1	?	-1%	13µM*
O=C(NC(=S)Nc1ccccc1N1CCN(C(=O)c2ccccc2)CC1)c1cccs1	-7%	.	-21%
Cc1cc2c(nc1C)CCCCN2C[C@H](O)CN1CCCc2nc(-c3ccc(Br)cc3)ccc21	-16%[10 µM]	.	5%[10 µM]
COc1ccc(CNC(=O)c2nnn(-c3cccc(C(F)(F)F)c3)c2N)cc1	-8%	-1%	?
SMILES	Gal4-VP16 FLuc	KinaseGlo FLuc	RORg inh
Cc1ccc(C)c(N2CCN(C(=O)CN3C(=S)NC(C)(C)CC3C)CC2)c1 (stereo unspecified)	?	-7%	7.9µM*
C=CCn1c(C(C)NC(=O)c2cccs2)n[nH]c1=S (stereo unspecified)	-2%	-3%	10µM*
Cn1c(CCc2ccc(N)cc2)nc2ccccc21	?	-16%	11µM*
COC(=O)c1ccc2nc(NC(=O)CCS(=O)(=O)c3ccccc3)sc2c1	-17%	.	0%
CC(C)C[C@H](NC(=O)[C@H]1O[C@@H]1C(=O)O)C(=O)NCCCCN=C(N)N	-2%	.	1%
COC(=O)C1=C(C)Nc2nnnn2C1c1cccnc1 (stereo unspecified)	?	7%	-27%
O=C(OCN1C(=O)c2ccccc2C1=O)c1ccc(Cl)nc1	2%	.	-8%
O=c1cc2oc3cc(O)c(O)cc3c(-c3ccccc3O)c-2cc1O	-30%	.	-36%
Cc1ccc(-n2nnnc2SCc2nc3sc(C)c(C)c3c(=O)[nH]2)cc1	?	0%	11µM*
CCOc1c(Nc2ccc(C(C)C)cc2)c(=O)c1=O	18%	.	33%
O=C(CCN1C(=O)c2ccccc2S1(=O)=O)Nc1ccc2c(c1)OCCO2	-3%	-5%	?

Compound activity: PubChem BioAssay, National Center for Advancing Translational Sciences (NCATS)
